± gives the standard deviation of the averaged measurements.

Nine compounds from the supplement of paper PMC7156485 can be followed below.

Conditions in all cases: concentration: 10 µM; 24 h
Experiment [1] concerns HCC1569. Nature of the experiment: cell number relative to DMSO (% of DMSO); higher = more cells (less growth inhibition / toxicity). An outline of the steps: (§1)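 Cells were seeded at 800 per well in 384-well plates with RPMI containing 10% FBS; both HCC1569 and TDF lines were used. Compounds were added at 10 µM for 24 h at 37 °C, in triplicate, before fixation in 3.7% formaldehyde and staining with a rabbit anti-H1.0 antibody, an AlexaFluor 647 secondary and DAPI. H1.0 nuclear intensity or cell number is reported as percent of the plate control using the median of replicates, and HCC1569 values were smoothed for positional effects.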

For experiment [2], the system named is TDF. The description is as above. The method in brief:
as §1

The test system of experiment [3] is TDF. Nature of the experiment: H1.0 immunofluorescence intensity relative to DMSO (% of DMSO); higher = stronger H1.0 induction, active = 120 or more. An outline of the steps:
as §1

Experiment [4] relates to HCC1569. Nature of the experiment: H1.0 immunofluorescence intensity relative to DMSO (% of DMSO); higher = stronger H1.0 induction, active = 140 or more. The method in brief: as §1
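Wherever H1.0 immunofluorescence intensity relative to DMSO is given: TDF is a line of transformed human dermal fibroblasts of mesenchymal origin.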
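Wherever cell number relative to DMSO is given: TDF denotes transformed human dermal fibroblasts of mesenchymal origin.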

In the case of `N=c1ccn2c(n1)OC1C(O)C(CO)OC12` (stereo unspecified) [Cyclocytidine], the cell number in experiment [1] turned out to be 76.4; in experiment [2] it was 51.7. The H1.0 immunofluorescence intensity in experiment [3] is 103 (inactive); in experiment [4], 101 (inactive).
Take `C=C(C)C1CC=C(C(=O)O)CC1` (single isomer, unassigned; (-)) [(-)-Perillic acid]: the cell number in experiment [1] and in experiment [2] was 104 each time. In addition, the H1.0 immunofluorescence intensity in experiment [3] is 95.9 (inactive); in experiment [4], 99.9 (inactive).
Take `CC12CCC(=O)C=C1CCC1C2C(O)CC2(C)C1CCC2(O)C(=O)CO` (stereo unspecified) [Hydrocortisone]: the cell number came to 98.68 ± 0.34 in experiment [1] and 102 ± 9.9 in experiment [2]. In addition, the figures for the H1.0 immunofluorescence intensity in experiment [3] and in experiment [4] were 86.3 (inactive) and 105 (inactive), respectively.
With `CC(=O)OCC(=O)[C@@]1(O)CC[C@H]2[C@@H]3CCC4=CC(=O)CC[C@]4(C)[C@@]3(F)[C@@H](O)C[C@@]21C`, the cell number in experiment [1] and in experiment [2] was 103 each time. Besides, the H1.0 immunofluorescence intensity is 80 (inactive) in experiment [3] and 104 (inactive) in experiment [4].
In the case of `COC(=O)C1C(O)CCC2CN3CCc4c([nH]c5ccccc45)C3CC21.Cl` (stereo unspecified), the cell number came out at 102 ± 5.1 in experiment [1] and 107 ± 3.6 in experiment [2]. Moreover, the H1.0 immunofluorescence intensity was 91.2 (inactive) in experiment [3] and 100 (inactive) in experiment [4].
`CN(C)CCC=C1c2ccccc2Sc2ccc(Cl)cc21.Cl` [Chlorprothixene hydrochloride]: the cell number is 90.2 in experiment [1] and 106 in experiment [2]. The H1.0 immunofluorescence intensity in experiment [3] is 116 (inactive); in experiment [4] it was 127 (inactive).
In the same order, the values of `O=c1c(-c2ccc(O)cc2)coc2cc(OC3OC(CO)C(O)C(O)C3O)ccc12` (stereo unspecified) [Daidzin] are 95.7, 108, 94.8 (inactive) and 89.9 (inactive).
Turning to `Nc1c2c(nc3ccccc13)CCCC2O.O=C(O)C=CC(=O)O` (stereo unspecified) [Hydroxytacrine], the cell number was 106 in experiment [1] and 101 in experiment [2]. Further, the H1.0 immunofluorescence intensity in experiment [3] was 91.5 (inactive); in experiment [4], 101 (inactive).
The corresponding values for `O=C(CCNNC(=O)c1ccncc1)NCc1ccccc1` [Nialamide] are 102.5 ± 0.38, 103 ± 2.9, 92.2 (inactive) and 100 (inactive).
